The source made the active and inactive calls.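 Rule for the calls: active = compound whose M3 calcium response shifts with concentration, judged dose-dependent by the depositor; inactive = the rest, no dose-dependent response.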
These compounds were tested against Muscarinic acetylcholine receptor M3 (Homo sapiens) (UniProt P20309) (assay: human M3 receptor positive allosteric modulation, SAR follow-up, selectivity assay for M4 PAM optimization, CHO cells, calcium flux (AID 623926)). Settings: CHO hM3 cells, Fluo-4 calcium flux, ACh EC20; series mostly up to 30 µM.

outcome, inactive:
Cc1nc2sc(C(=O)NCc3cccc(F)c3F)c(N)c2c(C)c1Cl
Cc1nc2sc(C(=O)NCc3nccs3)c(N)c2c(C)c1Cl
COc1ccc(C)c2sc(NC(=O)c3ccncc3)nc12
Cc1nc2sc(C(=O)NCc3cccnc3)c(N)c2c(C)c1Cl
Cc1nc2sc(C(=O)NC3CC3)c(N)c2c(C)c1Cl
Cc1nc2sc(C(=O)NCc3ccccc3)c(N)c2c(C)c1Cl
Cc1nc2sc(C(=O)NCc3ccncn3)c(N)c2c(C)c1Cl
Cc1nc2sc(C(=O)NCc3ccc4c(c3)OCO4)c(N)c2c(C)c1Cl
Cc1nc2sc(C(=O)NCc3ccncc3)c(N)c2c(C)c1Cl
Cc1nc2sc(C(=O)NCCc3ccncc3)c(N)c2c(C)c1Cl

Source: PubChem BioAssay AID623926 (Vanderbilt Specialized Chemistry Center, 2012)
